Test results: PubChem BioAssay AID624330 (Southern Research Specialized Biocontainment Screening …, 2012)
About 2,100 (0.62%) of roughly 340,000 compounds were called active.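 The calls were made as follows: active = first-screen hits whose inhibition reached a set limit at any dose in the follow-up dose series; inconclusive = inhibition above the set first-screen limit but never retested; inactive = the rest.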 The list is a sample of the results. Results with a measured potency or affinity are listed apart.

The molecules below were run against Rac GTPase-activating protein 1 (Homo sapiens) (UniProt Q9H0H5) (assay: blockers of MgcRacGAP-driven Rac1 GTP hydrolysis – biochemical, ADP Hunter fluorescence, primary and confirmatory, confirmation (AID 624330;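 also: fluorescence reports GDP produced by GAP-driven GTP hydrolysis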)). Conditions: MgcRacGAP-stimulated Rac1 GTP hydrolysis, at 30 µM, hits give high values, GST-tagged Rac1 F28L mutant substrate.
Chain of Rac GTPase-activating protein 1 (Homo sapiens) (Q9H0H5 whole entry, looked up): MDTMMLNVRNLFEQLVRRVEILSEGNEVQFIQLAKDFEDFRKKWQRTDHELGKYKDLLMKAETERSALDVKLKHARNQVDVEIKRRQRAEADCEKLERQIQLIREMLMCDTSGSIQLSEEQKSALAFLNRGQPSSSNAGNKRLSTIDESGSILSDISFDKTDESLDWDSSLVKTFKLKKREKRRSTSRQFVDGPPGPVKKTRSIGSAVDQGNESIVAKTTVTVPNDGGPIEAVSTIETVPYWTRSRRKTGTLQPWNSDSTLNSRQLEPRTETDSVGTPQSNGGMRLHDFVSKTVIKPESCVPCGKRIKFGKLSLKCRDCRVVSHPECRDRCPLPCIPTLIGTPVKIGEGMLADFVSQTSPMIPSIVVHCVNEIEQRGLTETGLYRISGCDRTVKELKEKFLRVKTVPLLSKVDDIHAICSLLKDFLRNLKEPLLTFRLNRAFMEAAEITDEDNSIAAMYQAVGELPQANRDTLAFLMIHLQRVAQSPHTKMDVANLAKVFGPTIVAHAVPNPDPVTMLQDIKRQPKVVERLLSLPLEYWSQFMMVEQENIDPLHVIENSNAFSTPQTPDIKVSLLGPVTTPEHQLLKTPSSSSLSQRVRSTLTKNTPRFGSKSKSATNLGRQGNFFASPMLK

inhibition, inactive:
O=C(Cn1c(-c2ccccc2)noc1=O)N1CCC(Cc2ccccc2)CC1 5.27%
O=C(CNCc1ccccc1)Nc1cccc(Cl)c1Cl 27.2%
CCCCCN(C(=O)CCC(=O)OCC(=O)c1c(C)cc(C)cc1C)c1c(N)n(CCCC)c(=O)[nH]c1=O 3.32%
CCN(C(=O)c1c(N)cnn1C)c1ccccc1 -2.97%
COc1ccc(N2CCN(C(=O)COC(=O)c3cccc(S(=O)(=O)Nc4cccc(C)c4)c3)CC2)cc1 5.68%
CCOC(=O)c1oc2cc(C)cc(C)c2c1C 4.4%
CCOC(=O)c1oc2cccc(O)c2c1C 5.83%
Cc1ccc(-n2ncc3c2CC(C)(C)CC3NC(=O)c2c(C)noc2C)cc1 (centres undefined) 5.31%
CC(=O)Nc1ccc(S(=O)(=O)Nc2cc(C)cn(Cc3ccccc3)c2=O)cc1 3.18%
O=C(CN1CCN(S(=O)(=O)c2ccc(F)c(Cl)c2)CC1)N1CCc2ccccc2C1 2.62%
O=C(CN1CCN(S(=O)(=O)c2ccc3ccccc3c2)CC1)N1CCc2ccccc2C1 10.7%
O=C(CN1CCN(S(=O)(=O)c2cc(C(F)(F)F)ccc2Cl)CC1)N1CCc2ccccc2C1 9.9%
COc1ccc(S(=O)(=O)N2CCN(CC(=O)N3CCc4ccccc4C3)CC2)cc1OC 7.25%
Cc1cc(OCC(=O)NCC(c2ccc(F)cc2)N2CCOCC2)ccc1Cl (centres undefined) 3.16%
O=C(CCc1ccc(S(=O)(=O)N2CCOCC2)cc1)Oc1ccccc1 8.54%
CN1CCN(CC(=O)Nc2cc(N(C)C)nc3ccccc23)CC1 27.1%
CN(C)c1cc(NC(=O)CN2CCOCC2)c2ccccc2n1 0.97%
O=C(CN1CCCC1)Nc1c2c(nc3ccccc13)N(Cc1ccccc1)CC2 3.93%
CCCCc1nc2ccccc2c(NC(=O)CNC(C)(C)C)c1CCC 20.5%
CCCCc1nc2ccccc2c(NC(=O)CN2CCCC2)c1CCC 28.9%
O=C(CN1CCCCC1)Nc1c2c(nc3ccccc13)N(c1ccccc1)CC2 20.7%
CCCn1c(=O)c(C(=O)NCC2CCCO2)c(O)c2ccccc21 (centres undefined) 5.01%
O=C1c2ccccc2C(=O)N1CCCCNc1ccccc1 -2.64%
COC(=O)c1sc2ncccc2c1OCc1ccc(Cl)cc1 1.91%
N#C/C(=C\c1ccc2c(c1)OCCO2)C(=O)NC1CCCCC1 4%
C=CCOC(=O)COc1ccc2c(C)c(C)c(=O)oc2c1C -6.38%
COCCNC(=O)c1cc2c(=O)[nH]c3ccccc3c2s1 6.07%
CCOc1ccc(/C=N/Nc2ccc(C(F)(F)F)cc2[N+](=O)[O-])cc1O 13.1%
O=C(CCc1nc2ccccc2c(=O)[nH]1)Nc1ccc(F)c([N+](=O)[O-])c1 2.61%
CCC1=Nc2cc(C(=O)O)ccc2Sc2ccc(Cl)cc21 6.46%
Clc1ccc(C2=Nc3cc(Cl)ccc3OC2)cc1 12.9%
CCOc1ccc2nc(SCC(=O)NCc3ccc(OC)cc3)[nH]c2c1 6.56%
Cc1ccc2c(c1)N(C(=O)CCC(=O)N1CCN(c3ccccc3)CC1)CCO2 11.2%
COc1ccc(/C=N\NC(=O)CNC(=O)C2COc3ccccc3O2)cc1[N+](=O)[O-] (centres undefined) 5.39%
CCN(CC)c1ccc(/C=N/NC(=O)CNC(=O)C2COc3ccccc3O2)c(O)c1 (centres undefined) 5%
O=C(CNC(=O)C1COc2ccccc2O1)N/N=C\c1cccc(O)c1 (centres undefined) 3.96%
COc1ccc(/C=N/NC(=O)CNC(=O)C2COc3ccccc3O2)cc1OC (centres undefined) 6.43%
CCOC(=O)N1CCN(C(=O)COC(=O)c2cc(C)ccc2C)CC1 -2.55%
CCOc1ccccc1NC(=O)CN(c1ccc(C)cc1)S(=O)(=O)c1c(C)n[nH]c1C 0.88%
Cc1cc(C(=O)O)ccc1NCc1ccncc1 7.32%
COCCN(CC(=O)NC1CCCCC1)C(=O)CCCC(=O)Nc1ccccn1 -5.13%
COC(=O)c1ccc(C(=O)OC)c(NC(=S)N2CCCCC2C)c1 (centres undefined) 8.35%
O=C(CN1CCN(c2ccc(F)cc2)CC1)NC(=O)NCc1ccco1 -4.47%
Cc1ccc(NC(=O)NC(=O)CN2CCC(C(N)=O)CC2)c(C)c1 -2.71%
COc1ccc(N2CCN(CC(=O)Nc3ccc(C)cc3Br)CC2)cc1 -18.4%
O=C(CN1CCN(c2ccccc2)CC1)NC(=O)NCc1ccco1 5.31%
Cc1ccccc1NC(=O)c1ccccc1NC(=O)c1ccco1 4.69%
Cn1cccc1C(=O)OCc1ccc(F)cc1 5.26%
COc1ccc(OC)c(/C=N\NC(=O)c2c(C)nc3cc(C)ccn23)c1 -1.68%
COc1ccc(/C=N/NC(=O)c2c(C)nc3ccccn23)cc1[N+](=O)[O-] 0.27%
Cc1ccn2c(C(=O)N/N=C/c3ccc(Cl)cc3)c(C)nc2c1 8.94%
Cc1nc2ccccn2c1C(=O)N/N=C/c1ccc(F)cc1 6.23%
CN(CC1CCOCC1)C(=O)CC1C(=O)NCCN1Cc1cccc(Oc2ccccc2)c1 (centres undefined) -8.59%
O=C(CSc1nnc(CNC(=O)c2c(F)cccc2F)o1)NCCc1ccccc1 6.85%
CCN1C(=O)[C@@H]2[C@H](C1=O)[C@@H]1C(=O)Nc3ccccc3C(=O)N1[C@@H]2c1ccc(OC)cc1 3.37%
O=C(Nc1ccccc1C(=O)NCCc1ccccc1)c1cnccn1 8.13%
N#Cc1cc(-c2ccccc2)cnc1Sc1ccccc1 -2.07%
CCN(CC)CCCNC(=O)Cc1c(C(=O)O)n(C)c2ccccc12 7.17%
c1ccc(C(CN2CCOCC2)c2ccccc2)cc1 14.5%
Cc1ccccc1C(OCC(O)CN1CCC(C(N)=O)CC1)c1ccccc1 (centres undefined) 6.34%
OC(COC(c1ccccc1)c1ccccc1)CN1CCCCC1 (centres undefined) 6.55%
CC(=O)c1ccc(N2CCN(CC(O)COC(c3ccccc3)c3ccccc3C)CC2)cc1 (centres undefined) 12.8%
CCOC(=O)N1CCN(CC(c2ccccc2)c2ccccc2)CC1 20.9%
CCN1CCN(CC(O)COC(c2ccccc2)c2ccccc2)CC1 (centres undefined) 0.21%
Cc1nnsc1C(=O)Nc1ccc(S(=O)(=O)N2CCCC(C)C2)cc1 (centres undefined) -21.6%
Cc1cc([N+](=O)[O-])nn1CC(=O)NCc1ccc(Cl)cc1 0.89%
COC(=O)Cc1c(OC)ccn(CCc2c[nH]c3ccccc23)c1=O 8.25%
CN1C(=O)C(C)(C)c2cc(S(=O)(=O)N3CCCC(C(=O)NCc4ccc(F)cc4)C3)ccc21 (centres undefined) 17.2%
CCC(CC)C(=O)Nc1ccc(C(=O)Nc2cc(C)on2)cc1 5%
COc1ccc(CNC(=O)C(=O)NCC2OCCCN2S(=O)(=O)c2cccs2)cc1 (centres undefined) 8.22%
COc1cc(C2Nn3c(nnc3-c3ccccc3OC)S2)ccc1O (centres undefined) 3.42%
N#CC1=C(N)OC(c2ccccc2)=C(C#N)C1c1ccc2c(c1)OCO2 (centres undefined) -0.39%
CC(C)Cc1ccc(C(=O)NCCOc2ccccc2)o1 5.6%
CNC(=O)c1c(NC(=O)c2ccc(S(=O)(=O)N3CC(C)OC(C)C3)cc2)sc2c1CCN(C(C)C)C2 (centres undefined) 11.2%
Cc1ccc(C(=O)NCC(=O)Nc2ncccc2C)s1 -8.48%
Cc1ccc(C(=O)Nc2ccncc2)cc1S(=O)(=O)N1CCOCC1 5.06%
CCOc1ccc(CCN2C(=S)N([C@@H](CC(C)C)CN3CCCC3CN3C(=S)NC[C@@H]3Cc3ccc(O)cc3)C[C@@H]2Cc2ccccc2)cc1 (some centres undefined) -2.29%
C[C@H](CO)N1C[C@H](C)[C@@H](CN(C)C(=O)c2ccccc2)OCc2cnnn2CCCC1=O 16.3%
O=C(Nc1ccccc1O)c1ccc([N+](=O)[O-])cc1 6.91%
Oc1ccccc1N=Cc1ccc[nH]1 16.7%
O=C(CN1CCOCC1)Nc1ccc(-c2nc3ccccc3[nH]2)cc1 10.7%
CC(C)C[C@@H](C(=O)O)N(Cc1cccc(CN([C@@H](CC(C)C)C(=O)O)S(C)(=O)=O)c1)S(C)(=O)=O 9.29%
CC1=C(C(=O)Nc2ccccc2C)C2(CCCC2)C(C(N)=O)C(=O)N1 (centres undefined) -3.29%
CCOC(=O)c1cnc2c(-c3ccccc3)cnn2c1C 8.8%
CCNC(=O)CSC1=N/C(=C\c2ccc(O)c(OCC)c2)C(=O)N1c1ccc(OC(F)F)cc1 7.81%
NC(=O)CSC1=N/C(=C\c2ccco2)C(=O)N1c1ccc(OC(F)F)cc1 9.08%
CCC(C)[C@H](NC(=O)N1CCN(C)CC1)C(=O)OC (some centres undefined) 3.84%
Cc1ccc(C(=O)Nc2cccc(Oc3ccccc3)c2)o1 1.9%
Nc1ccc(C(=O)OCCCc2nc3cc4ccccc4cc3[nH]2)cc1 14.4%
c1ccc2[nH]c(CCCc3nc4ccccc4[nH]3)nc2c1 -1.49%
Nc1ccc(C(=O)OCCCc2nc3ccccc3[nH]2)cc1 10%
Cc1ccc2nc(Cc3ccc(N)cc3)[nH]c2c1 6.07%
c1ccc(Cc2nc3ccccc3[nH]2)cc1 -0.91%
c1ccc2[nH]c(CCCCc3nc4ccccc4[nH]3)nc2c1 7.39%
